# Results: PubChem BioAssay AID504329 (Southern Research Specialized Biocontainment Screening …, 2011)
# The whole screen tested about 340,000 compounds, of which about 1,000 (0.29%) were called active. The list is a sample of the results. Entries with a potency or affinity are not part of this list. Values without a mark were called inactive. Cut-off read from the data, not from the text of the source: inconclusive = inhibition above about 27% without an active follow-up result; inactive = below that.
# Test: H1N1 influenza NS1A inhibitors, functional cell based assay (AID 504329)
# Conditions: percent inhibition, at 12.5 µM, hits give high values
row,SMILES,inhibition [%]
1,O=C(N/C=N/OCc1ccc(Cl)cc1Cl)NOCc1c(Cl)cccc1Cl,-13.6
2,Cc1ccc(S(=O)(=O)NCC(c2ccc3c(c2)OCO3)N2CCN(c3ccccc3)CC2)cc1 (configuration not stated),-19.9
3,Cc1[nH]c(C)c(S(=O)(=O)NCc2ccccc2Cl)c1C(=O)N1CCCC1,9.96
4,c1csc(C(c2nnnn2C2CCCC2)N2CCOCC2)c1 (configuration not stated),5.59
5,O=C(CCNC(=O)c1ccccc1Cl)Nc1ccccc1N1CCCC1,-8.83
6,O=C(NCCN1CCOCC1)c1noc2c1CCc1ccccc1-2,1.97
7,CCCCCN1C(=O)Cn2c(nc3ccccc3c2=O)C1C (configuration not stated),4.12
8,Cc1noc(/C=C/N(C)C)c1S(=O)(=O)N1CCN(c2ccc(F)cc2)CC1,4.41
9,CN(C)c1ccc(/C=C/c2cc[n+](C)c3ccccc23)cc1,58.9
10,CC[n+]1ccccc1/C=C/c1ccc(N(C)C)cc1,8
11,COC(=O)c1ccc(CNC(=O)c2sccc2-c2ccccc2)cc1,4.96
12,COc1ccc2[nH]c3c(=O)n4c(nc3c2c1)SCC4,-0.07
13,CCCCc1ccc(NS(=O)(=O)c2cccc(C(=O)N3CCNC(=O)C3)c2)cc1,0.4
14,Clc1ccc2c(NNc3ccccc3Cl)ccnc2c1,6.7
15,Oc1ccc(Nc2ccnc3cc(Cl)ccc23)cc1,3.37
16,N/C(=N\N=C\c1ccc2c(c1)OCO2)SC1CC(=O)N(c2ccc(C(=O)O)cc2)C1=O (configuration not stated),1.14
17,Cc1ccc(Nc2nc(N3CCOCC3)c3ccccc3n2)cc1,5.53
18,Fc1ccc(Nc2nc(N3CCOCC3)c3ccccc3n2)cc1,4.75
19,CCCOc1ccc(C(=O)NCCN2CCOCC2)cc1,-8.97
20,O=C1C2C3CCCC3=C3CCCC3C2C(=O)N1c1ccc(F)cc1 (configuration not stated),-3.36
21,CCOc1ccc(NS(=O)(=O)c2ccc(-c3cnc(C4CC4)o3)cc2)cc1,-5.05
22,CCSc1nnc(CNc2ccc(C)cc2)n1C,-3.37
23,Oc1ccc(/C=N/N(c2ccccc2)c2ccccc2)cc1O,1.06

row,SMILES,inhibition [%]
1,Oc1ccc(/C=N/N(Cc2ccccc2)c2ccccc2)c(O)c1O,19.2
2,COc1ccc(CCC(=O)N(C)CC(=O)Nc2cc(C)ccc2C)cc1,-11.1
3,CC(C)OC(=O)c1cc(NC(=O)C2C3C=CC(O3)C2C(=O)O)cc(C(=O)OC(C)C)c1 (configuration not stated),6.16
4,O=C1[C@H]2[C@@H](C(=O)N1c1cccc3ccccc13)C1(C(=O)c3ccccc3C1=O)N1CCC[C@@H]21,-0.49
5,COc1nc(C)nc(NC(=O)NS(=O)(=O)c2ccccc2Cl)n1,-15.1
6,COc1cc(OC)nc(NC(=O)NS(=O)(=O)c2ccccc2Cl)n1,-10.9
7,C/C(=N\NC(=O)c1ccccc1OCc1ccc(F)cc1)c1ccccn1,-7.95
8,C/C(=N\NC(=O)c1ccccc1)c1cccc(Br)c1,3.22
9,O=C(NCCNC(=O)c1ccccc1F)c1ccccn1,-7.82
10,C/C(=N\NC(=O)c1cccc(Br)c1)c1cccnc1,0.75
11,C/C(=N/NC(=O)c1ccccn1)c1ccc(O)cc1,-1.61
12,C/C(=N\NC(=O)c1cccc2ccccc12)c1cccnc1,-8.98
13,C/C(=N\NC(=O)c1cccc2ccccc12)c1cccs1,-0.84
14,CCc1ccc(/C(C)=N/NC(=O)c2ccccn2)cc1,-11.6
15,COc1cccc2cc(CC(=O)c3ccccc3)c(=O)oc12,-8.03
16,COc1ccc(-c2oc(=O)c3cc(OC)c(OC)cc3c2C#CCCCO)cc1,6.01
17,COc1ccc(CCNC(=O)CCCCCN2C(=O)c3ccccc3C2=O)cc1OC,-8.38
18,Cc1cc(OCC(=O)NCc2ccncc2)c2c3c(c(=O)oc2c1)CCCC3,-0.56
19,NC(=O)C1CCCc2c1n(Cc1ccccc1)c1ccccc21 (configuration not stated),1.35
20,CN(c1ccc(OCC(=O)OCC(=O)Nc2ccc(OC(F)F)cc2)cc1)S(=O)(=O)c1cccs1,-3.07
21,Cn1c(C(=O)NCCCN2CCN(c3ccccc3F)CC2)cc2c(=O)n(C)c3ccccc3c21,2.56
22,Cc1sc2ncnc(Nc3ccccc3)c2c1C,1.18
23,C/C(=N/NC(=O)c1ccccn1)c1c[nH]c2ccccc12,9.32

row,SMILES,inhibition [%]
1,C/C(=N/NC(=O)c1ccccn1)c1ccncc1,19.9
2,C/C(=N/NC(=O)c1ccncc1)c1c[nH]c2ccccc12,3.5
3,C/C(=N\Nc1ccc(Cl)cc1)c1ccccn1,-19.3
4,Cc1sc2ncnc(N/N=C/c3ccccc3O)c2c1C,12.5
5,O=C(N/N=C(\c1ccccc1)c1ccccn1)c1ccccc1Cl,7.83
6,C/C(=N\Nc1ncc(Cl)cc1Cl)c1ccc(C#N)cc1,-7.31
7,Nc1cc(N)nc(SCC(=O)NCc2ccco2)n1,0.81
8,CN(C(=O)Oc1ccc([N+](=O)[O-])cc1)c1ccccc1,5.58
9,COCCn1c(=O)[nH]c2cc(C(=O)N3CCN(c4cccc(C(F)(F)F)c4)CC3)ccc2c1=O,4.36
10,O=C1NC2NC(=O)N(C(Cc3ccccc3)C(=O)O)C2N1 (configuration not stated),7.19
11,C/C(=N\Nc1ccc(Cl)c(C(=O)O)c1)c1ccccn1,-11.6
12,Clc1ccccc1N=Nc1ccccn1,2.66
13,COc1ccc(C(=O)COC(=O)c2ccccn2)cc1OC,2.06
14,O=C(COC(=O)c1ccccn1)c1ccc(Br)cc1,13.3
15,O=C1CC(=C(c2ccccc2)c2ccccc2)C(=O)N1CCCCN1CCN(c2ccccc2)CC1,0.53
16,COc1cc(/C=C/C(=O)Nc2cccc(S(=O)(=O)N3CCOCC3)c2)ccc1OCC#N,-0.73
17,CN(C(=O)CN1C(=O)c2cc(Cl)c(Cl)cc2C1=O)C1CCS(=O)(=O)C1 (configuration not stated),-4.84
18,CCn1nc([N+](=O)[O-])c(C(C#N)c2nc3ccccc3n2C)c(Cl)c1=O (configuration not stated),0.82
19,Cn1nc([N+](=O)[O-])c(C(C#N)c2nc3ccccc3n2C)c(Cl)c1=O (configuration not stated),3.66
20,Cn1nc([N+](=O)[O-])c(C(C#N)c2ccccn2)c(Cl)c1=O (configuration not stated),7.2
21,CCCn1nc([N+](=O)[O-])c(C(C#N)c2nc3ccccc3o2)c(Cl)c1=O (configuration not stated),17.6
22,Cc1cc(C)cc(NC(=O)C(OC(=O)c2sccc2C)c2ccccc2)c1 (configuration not stated),-3.16
23,COc1ccc(S(=O)(=O)N2CCCC2C(=O)NCc2ccccc2Cl)cc1 (configuration not stated),-6.48

row,SMILES,inhibition [%]
1,CC1(C)CC(=O)C2=C(C1)OC(=O)CC2c1cccs1 (configuration not stated),-6.75
2,CCN(CC)S(=O)(=O)c1ccc(Cl)c(NC(=O)COC(=O)c2c(C)noc2C)c1,-8.29
3,COc1ccc2nc(SC(C)C(=O)NCC(=O)Nc3ccc(F)c(F)c3F)[nH]c2c1 (configuration not stated),-9.36
4,C/C(=N\NC(=O)CN1CCN(Cc2ccccc2)CC1)c1cccs1,0.29
5,O=C(CNC(=O)c1ccccc1F)OCCCOC(=O)CNC(=O)c1ccccc1F,-5.51
6,NC(=O)COC(=O)/C=C/c1ccc(S(=O)(=O)N2CCCCCC2)cc1,5.4
7,C[C@H]1CCC[C@]2(O[C@H](CCO)C[C@@H](O)[C@@H]2O)O1,-6.34
8,Cc1nc(C(F)(F)F)c(C(=O)NC(=O)Nc2ccccc2)s1,-2.55
9,Cc1nc(C(F)(F)F)c(C(=O)N/N=C(\N)c2cccnc2)s1,-4.6
10,COc1ccccc1Oc1ncnc2c1cnn2-c1ccccc1,-2.97
11,CCOC(=O)N1CCc2c(sc(NC(=O)C3COc4ccccc4O3)c2C(N)=O)C1 (configuration not stated),-11.4
12,C#CCOCCOCCOCCNc1nc(N2CCN(C(=O)CCCCCCCCCCNC(=O)[C@H]([C@@H](C)CC)n3cc(CCCCCN)nn3)CC2)nc(N2CCN(C(=O)CCCCCCCCCCNC(=O)[C@H](CO)n3cc(CCCCCN)nn3)CC2)n1,22.1
13,C#CCOCCOCCOCCNc1nc(N2CCN(C(=O)CCCCCCCCCCNC(=O)[C@H]([C@@H](C)CC)n3cc(CCCCN=C(N)N)nn3)CC2)nc(N2CCN(C(=O)CCCCCCCCCCNC(=O)[C@H](CO)n3cc(CCCSC)nn3)CC2)n1,-16.7
14,O=C(COC(=O)c1ccc2ncsc2c1)NC(=O)c1ccccc1,-8.75
15,N#CC(c1ccccc1)c1cnccn1 (configuration not stated),-11
16,COc1ccccc1N/N=C/c1c(CO)cnc(C)c1O,2.27
17,COc1cc(/C=N/Nc2ccc(C(F)(F)F)cn2)cc(OC)c1O,-10.9
18,Cc1ncc(CO)c(/C=N/NC(=S)Nc2ccc(Cl)c(Cl)c2)c1O,2.53
19,Oc1ccc(/C=N/Nc2ccc(C(F)(F)F)cn2)cc1,13.7
20,Cc1ncc(CO)c(/C=N/NC(=S)Nc2ccc(C(C)C)cc2)c1O,11.8
21,Cc1ncc(CO)c(/C=N/Nc2cccc(Cl)n2)c1O,-2.98
22,COc1ccccc1N(C(=O)c1ccco1)C(C(=O)NC1CCCCC1)c1cc(OC)c(OC)c(OC)c1 (configuration not stated),7.04
23,CC(C)=C1C2CCC1C1C(=O)N(NC(=O)COc3ccc(C(C)(C)C)cc3)C(=O)C21 (configuration not stated),4.52
